Results filed as inconclusive are left out. The source made the active and inactive calls. Calls come from the whole dose curve; as a rule, active = well fitted activation curve with a large enough effect; inconclusive = small, poorly fitted or top-dose-only effect; inactive = no such curve, though single readings can be large or run the other way.
test: qHTS Assay for Identifying a Potential Treatment of Ataxia-Telangiectasia: Hit Validation; conditions: Ataxia-telangiectasia cell-based hit validation qHTS, in ATM-null A-T patient fibroblasts; series mostly up to 76.9 µM; activity change, positive = activation: at the top concentration;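 note: phospho-KAP1 level by AlphaLISA as a proxy for ATM-like kinase activity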; for activity change, positive = activation: 0% is about no effect
Summary of the method: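 hTERT-immortalized A-T patient fibroblasts (F2112) were dosed at up to 76.7 uM final for 60 min at 37C. After a further 30 min incubation, cells were lysed, and phospho-KAP1 was detected by AlphaLISA after 6 hr at 25C.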
Potency is the fitted concentration of half-maximal effect.

| SMILES | activity change, positive = activation | Potency |
| --- | --- | --- |
| Cc1ccc(C(=O)Nc2sc3c(c2C(=O)O)CCCCC3)o1 | 11.1% (inactive) | – |
| Cn1cc(/C=N/NC(N)=S)c2ccccc21 | -7.64% (inactive) | – |
| O=C1/C(=C/c2ccc(N3CCOCC3)o2)SC(=Nc2ccccc2)N1CCc1c[nH]c2ccccc12 | 0.694% (inactive) | – |
| CC(CCc1ccccc1)NC(=O)COC(=O)c1ccc(F)cc1 (centres undefined) | 0% (inactive) | – |
| CCCCN(c1nc2ccccc2nc1Cl)S(=O)(=O)c1ccc(C)cc1 | – | 26 µM (active) |
| CCOC(=O)C1=C(O)C(=O)N(Cc2ccccc2)C1 | -8.74% (inactive) | – |
| N#Cc1c(-c2ccccc2)cc(-c2ccccc2)[nH]c1=O | -11.2% (inactive) | – |
| O=C1C2C3C=CC(CC3)C2C(=O)N1c1cccc(Br)c1 (centres undefined) | -2.01% (inactive) | – |
| CCN(CC)c1ccc2cc(-c3nc4ccccc4[nH]3)c(=O)oc2c1 | 5.9% (inactive) | – |
| Brc1c(C[n+]2ccccc2)nc2ccccn12 | 39.5% (inactive) | – |
| CC1=C/C(=C\C=C(C#N)C#N)N(C)c2ccccc21 | 6.25% (inactive) | – |
| CCn1c(SCc2cccc(F)c2)nnc1-c1ccncc1 | -1.39% (inactive) | – |
| NC(=O)c1cc2ccccc2o/c1=N/NC(=O)c1cccc(F)c1 | 25.9% (inactive) | – |
| COc1ccc(NS(=O)(=O)c2ccc(N3CC(O)=C(c4ccccc4)C3=N)cc2)cc1 | -5.56% (inactive) | – |
| CC(=O)Nc1ccc(NC2=CC(=O)c3ccccc3C2=O)cc1 | -33% (inactive) | – |
| CCN1CCN(CC(=O)Nc2ccc(C(C)=O)cc2)CC1 | – | 26 µM (active) |
| CC(C)c1ccc(-c2cc(C(=O)N3CCOCC3)c3cc(Br)ccc3n2)cc1 | 20.6% (inactive) | – |
| COc1ccc(CCn2c(S)nc3ccccc3c2=O)cc1 | – | 26 µM (active) |
| O=C1CN(C(=O)NCC(=O)N[C@H](C(=O)O)c2ccccc2)c2ccccc2N1 | -3.5% (inactive) | – |

— PubChem BioAssay AID493192 (National Center for Advancing Translational Sciences (NCATS), 2011)
